For test [1], the target named is Metallo-beta-lactamase type 2 (Klebsiella pneumoniae) (UniProt C7C422). Description: qHTS to identify inhibitors of the New Delhi Metallo-beta-lactamase (NDM): assay validation screen against the NCATS LOPAC Collection (AID 1794843).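 Also: nitrocefin turnover by NDM-1 measured as 485 nm absorbance at plateau.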 The gist of the method: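 NDM-1 at 2 nM final in 50 mM HEPES pH 7.0, 1 uM ZnSO4, 0.01% Tween20, preincubated with LOPAC compounds pinned in DMSO; 50 uM nitrocefin (stock) added. Hydrolysis read as absorbance at 485 nm in the plateau phase.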
On the technique in general: qHTS replaces the single test concentration by a dilution series.

Test [2] has as its target Glutathione peroxidase 1 (Homo sapiens) (UniProt P07203). Description: Primary qHTS Assay for Inhibitors of Recombinant Selenoprotein Glutathione Peroxidase 1 (GPX1) (AID 1845191). Also: nearly all actives have a fitted effect of over 65% in size. Put shortly:
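GR-coupled readout: NADPH consumption tracked by fluorescence, ex 340/em 450 nm, at t=0 and after 15 min at RT. Final mix 10 nM GPX1, 1 mM GSH, 0.5 mM CHP, 0.5 mM NADPH, 100 nM GR, 0.01% BSA, following 30 min enzyme–compound preincubation.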

In test [3] the target is Phospholipid hydroperoxide glutathione peroxidase GPX4 (Homo sapiens) (UniProt P36969). The test can be described thus: Primary qHTS Assay for Inhibitors of Recombinant Selenoprotein Glutathione Peroxidase 4 (GPX4) (AID 1845192). Also: nearly all actives have a fitted effect of over 65% in size. Also: potency is read from the fitted curve at half-maximal effect. The gist of the method: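 Steps: GPX4 plus compound, 30 min RT; add GR/GSH/NADPH master mix; start with cumene hydroperoxide; read 340/450 nm fluorescence at 0 and 15 min. Finals were 200 nM GPX4, 1 mM GSH, 0.5 mM CHP, 0.5 mM NADPH, 100 nM GR.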

A short description of test [4]: Quantitative High-Throughput drug screen in 47 multiple myeloma cell lines against the NCATS MIPE library collection: FR4_PLB cell viability assay (AID 1918924; also: nearly all actives have a fitted effect of over 35% in size; also: potency is read from the fitted curve at half-maximal effect). The gist of the method:
(§1)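 We plated 500 myeloma cells per well, pinned in MIPE 4.0 compounds, and incubated for 48 hours at 37C. ATP was then quantified with CellTiter-Glo, with DMSO and media-only wells defining 100% and 0%.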

Test [5] is described as follows: Quantitative High-Throughput drug screen in 47 multiple myeloma cell lines against the NCATS MIPE library collection: Delta47_JCRB cell viability assay (AID 1918925; also: nearly all actives have a fitted effect of over 45% in size; also: potency is read from the fitted curve at half-maximal effect). Put shortly:
(§2)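 Inhibition of cell viability is measured here. Each line was plated at 500 cells per well, treated with MIPE 4.0 drugs, kept 48 hours at 37C, then assayed for ATP content by CellTiter-Glo luminescence.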

Test [6] is described as follows: Quantitative High-Throughput drug screen in 47 multiple myeloma cell lines against the NCATS MIPE library collection: EJM_DSMZ cell viability assay (AID 1918926; also: nearly all actives have a fitted effect of over 30% in size; also: potency is read from the fitted curve at half-maximal effect). Put shortly:
as §2

Test [7] is described as follows: Quantitative High-Throughput drug screen in 47 multiple myeloma cell lines against the NCATS MIPE library collection: ARP1_JJKsccF8 cell viability assay (AID 1918928; also: nearly all actives have a fitted effect of over 40% in size; also: potency is read from the fitted curve at half-maximal effect). Put shortly:
(§3)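 Cell viability inhibition in this qHTS is measured via ATP content (CellTiter-Glo) after 48 h drug exposure at 37 °C. Wells hold 500 cells; DMSO-treated wells define 100% and medium-only wells 0%.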

The nature of test [8]: Quantitative High-Throughput drug screen in 47 multiple myeloma cell lines against the NCATS MIPE library collection: Karpas620_DSMZ cell viability assay (AID 1918959). Also: nearly all actives have a fitted effect of over 30% in size. Also: potency is read from the fitted curve at half-maximal effect. The gist of the method: as §1
Test [9] can be described thus: Quantitative High-Throughput drug screen in 47 multiple myeloma cell lines against the NCATS MIPE library collection: Karpas417_ECACC cell viability assay (AID 1918961). Also: potency is read from the fitted curve at half-maximal effect. Particulars: Karpas417 myeloma viability, CellTiter-Glo ATP luminescence, 48 h; viability (% of DMSO): at 45.8 µM (top of the series). Put shortly:
(§4)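 Viability readout: CellTiter-Glo luminescence following 5 min room-temperature incubation with reagent. Prior exposure: 48 h, 37C, humidified 5% CO2, 500 cells per well.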
Background: Cellular ATP, detected with luciferase, serves as a proxy for viable cell number.

A short description of test [10]: Quantitative High-Throughput drug screen in 47 multiple myeloma cell lines against the NCATS MIPE library collection: JIM3_ECACC cell viability assay (AID 1918963; also: nearly all actives have a fitted effect of over 35% in size; also: potency is read from the fitted curve at half-maximal effect). The gist of the method: as §1
Test [11] is described as follows: Quantitative High-Throughput drug screen in 47 multiple myeloma cell lines against the NCATS MIPE library collection: INA6_PLB cell viability assay (AID 1918965; also: nearly all actives have a fitted effect of over 55% in size; also: potency is read from the fitted curve at half-maximal effect). The gist of the method:
as §4

Test [12] concerns the target Luciferin 4-monooxygenase (Photinus pyralis) (UniProt P08659). The test can be described thus: Primary firefly luciferase (FLuc) qHTS assay for identification of artifact compounds. (AID 1845220). Also: nearly all actives have a fitted effect of over 60% in size. Particulars: outcome: dose series up to 54.1 µM unless noted. Put shortly:
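D-luciferin and ATP (10 uM each, final) in Tris acetate buffer pH 7.6 were incubated with compounds for 15 min at room temperature. The reaction was started with 10 nM Photinus pyralis luciferase and luminescence read after 5 min. Percent inhibition was fitted to a 4-parameter Hill equation.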

Test [13] is described as follows: Primary fluorescence-based thiol-reactive (MSTI) qHTS assay for identification of artifact compounds. (AID 1845221).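 Also: thiol-reactive compounds lower the probe fluorescence signal; nearly all actives have a fitted effect of over 65% in size.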 Put shortly:
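qHTS titration of compound; 4 uM MSTI, PBS pH 7.4, 2% DMSO; 1 h RT, dark; fluorescence 525/598 nm; normalized to Acetyl-MSTI and MSTI; 4-parameter Hill fit.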

The test system of test [14] is Nanoluciferase (engineered Oplophorus gracilirostris luciferase). Description: Primary Nanoluciferase (NLuc) qHTS assay for identification of artifact compounds. (AID 1845222). The gist of the method: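 Diluted conditioned medium from NLuc-expressing S16 cells treated with compounds for 15 min at room temperature, then Nano-Glo substrate added; luminescence read after 5 min. Percent inhibition versus no-enzyme and DMSO controls fitted to 4-parameter Hill equation.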

The nature of test [15]: Primary redox qHTS assay for identification of artifact compounds. (AID 1845223). Put shortly: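 Redox-cycling detection via DTT (250 uM final) oxidation coupled to Amplex Red (25 uM)/HRP (250 mU/mL) in HBSS. 15 min preincubation plus 30 min after DTT, room temperature. Ex/Em 525/598 nm; 4-parameter Hill fit against DMSO and 10 uM DA3003.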
Test [16] can be described thus: Quantitative High-Throughput drug screen in 47 multiple myeloma cell lines against the NCATS MIPE library collection: AMO1_DSMZ cell viability assay (AID 1918927; also: nearly all actives have a fitted effect of over 30% in size; also: potency is read from the fitted curve at half-maximal effect). Put shortly:
as §2

A short description of test [17]: Quantitative High-Throughput drug screen in 47 multiple myeloma cell lines against the NCATS MIPE library collection: ARD_JJKsccE7 cell viability assay (AID 1918929). Put shortly:
as §2

Test [18] is described as follows: Quantitative High-Throughput drug screen in 47 multiple myeloma cell lines against the NCATS MIPE library collection: KMM1_JCRB cell viability assay (AID 1918960). Also: nearly all actives have a fitted effect of over 30% in size. Also: potency is read from the fitted curve at half-maximal effect. The gist of the method: as §3
The nature of test [19]: Quantitative High-Throughput drug screen in 47 multiple myeloma cell lines against the NCATS MIPE library collection: KHM11_PLB cell viability assay (AID 1918962). Also: nearly all actives have a fitted effect of over 35% in size. Also: potency is read from the fitted curve at half-maximal effect. Put shortly:
as §1

A short description of test [20]: Quantitative High-Throughput drug screen in 47 multiple myeloma cell lines against the NCATS MIPE library collection: JIM1_ECACC cell viability assay (AID 1918964; also: potency is read from the fitted curve at half-maximal effect). Put shortly: as §2

From PubChem BioAssay (NCATS) come the findings set out here.

SMILES strings stand for the structures. Values joined by “and” are separate entries in the source; they are usually repeats but may differ in a detail not shown here. Equal entries are not always repeated. Records with an inconclusive call do not appear. Where a structure was tested more than once in an assay, its records may differ in their call. Active and inactive are the calls of the source. Calls follow the shape of the dose curve; as a rule, active = well fitted curve in the direction sought with a large enough effect; inconclusive = small, poorly fitted or top-dose-only effect, or another doubt; inactive = no such curve, though single readings can be large; an effect the other way counts as inactive or inconclusive.

Glutathione peroxidase 1 (Homo sapiens), sequence (P07203 whole entry, looked up): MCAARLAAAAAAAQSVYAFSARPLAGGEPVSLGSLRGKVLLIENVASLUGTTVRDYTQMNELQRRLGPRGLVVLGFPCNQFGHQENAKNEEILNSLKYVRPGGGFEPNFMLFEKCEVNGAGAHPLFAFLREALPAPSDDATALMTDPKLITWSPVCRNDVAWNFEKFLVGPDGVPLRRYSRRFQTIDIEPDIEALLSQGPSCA
Metallo-beta-lactamase type 2 (Klebsiella pneumoniae), sequence (C7C422 whole entry, looked up): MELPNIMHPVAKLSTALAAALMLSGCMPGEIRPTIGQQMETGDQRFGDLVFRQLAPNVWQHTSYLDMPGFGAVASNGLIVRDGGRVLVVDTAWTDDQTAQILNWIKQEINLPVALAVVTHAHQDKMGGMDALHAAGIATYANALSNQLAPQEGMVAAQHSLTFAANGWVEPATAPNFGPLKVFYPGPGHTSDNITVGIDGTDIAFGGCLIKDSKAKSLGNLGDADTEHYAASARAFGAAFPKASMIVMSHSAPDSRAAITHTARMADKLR
Phospholipid hydroperoxide glutathione peroxidase GPX4 (Homo sapiens), sequence (P36969 whole entry, looked up): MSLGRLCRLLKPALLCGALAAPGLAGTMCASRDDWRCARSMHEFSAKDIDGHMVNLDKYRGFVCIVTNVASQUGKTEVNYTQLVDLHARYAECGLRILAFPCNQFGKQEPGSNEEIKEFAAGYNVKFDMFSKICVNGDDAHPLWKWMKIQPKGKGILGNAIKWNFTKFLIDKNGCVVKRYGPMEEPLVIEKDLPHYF

As for `C[C@]12CCC3C(CC[C@H]4C[C@H](O)CC[C@]34C)C1CC[C@@H]2C(=O)CO` (stereo partly drawn), the call in test [1] was inactive. Further, the Potency result in [2] and in test [3] was “inactive” in each case.

Turning to `O=C(O)Cc1cnc[nH]1`, the Potency result in test [2] and in [3] was “inactive” each time.

In the case of `CCCCCCCCCCCCCCCC[N+](C)(C)C`, the Potency entry in test [2] is “inactive”.

For `C1CCC(NC2CCCCC2)CC1`, the Potency result in [2] is “inactive”.

In the case of `COC(=O)c1cncn1C(C)c1ccccc1` (stereo not drawn), the Potency entry in test [2] was “inactive”.

Regarding `O=C(O)COc1ccccc1`, the Potency entry in test [2] and in test [3] was “inactive” in each case.

As to `C[C@]12N[C@H](Cc3ccccc31)c1ccccc12`, the Potency result in [2] was “inactive”.

With `CC1=NN=C(c2ccc(N)cc2)c2cc3c(cc2C1)OCO3`, the compound was called inactive in [1]. In addition, the Potency entry in test [2], in test [4], in test [5], in test [6], in test [7] and in [10] was “inactive” each time. Besides, in [11], the Potency entry was “inactive”. In addition, the Potency in [8] and in test [9] was 20900 nM (active) each time.

With `CC[N+]1(CCOC(=O)C(O)(c2ccccc2)c2ccccc2)CCCCC1`, the Potency result in [2] is “inactive”.

On to `CNCCc1c[nH]c2ccc(O)cc12`, for which the Potency result in test [2] and in test [3] was “inactive” each time.

Turning to `CC(C)N(CCNC(=O)CN1CCCC1=O)C(C)C`, the Potency entry in [2], in [3], in test [13], in test [4], in [5] and in test [6] was “inactive” in each case. Moreover, the Potency result in test [16], in test [7], in test [17], in [8], in [18] and in test [9] was “inactive” each time. Moreover, the Potency entry in test [19], in test [10] and in test [11] was “inactive” in each case. For the same compound, the outcome in test [12], in test [14] and in test [15] was inactive.

As for `O=C(N[C@H]1CN2CCC1CC2)c1ccc(Cl)cc1`, the result in test [1], in [12], in test [14] and in test [15] was inactive. The Potency result in test [2], in test [3], in test [13], in [4], in test [6] and in [17] was “inactive” each time. Besides, the Potency result in test [8], in [18], in test [19] and in test [10] was “inactive” each time.

In the case of `Oc1ccc2c3c1O[C@H]1c4[nH]c5c(c4C[C@@]4(O)[C@@H](C2)N(CC2CC2)CC[C@]314)C[C@@]1(O)[C@H]2Cc3ccc(O)c4c3[C@@]1(CCN2CC1CC1)[C@H]5O4`, the result in test [1] was inactive. The Potency result in [2], in [3], in [4], in [5], in test [6] and in test [16] was “inactive” each time. The Potency result in test [7], in test [17], in test [8], in test [19], in test [10] and in test [20] was “inactive” each time. In addition, the Potency entry in test [11] is “inactive”.

Consider `CC[C@@]1(O)C(=O)OCc2c1cc1n(c2=O)Cc2cc3ccccc3nc2-1`, for which the outcome in test [1] was inactive. Further, the Potency entry in test [2] is “inactive”. The Potency result in [3] is “inactive and 9.04 µM (active)”; in test [4], 296 nM (active); in [5] it was 74.3 nM (active); in test [6], 209 nM (active); in test [16], 23.5 nM (active); in test [7], 118 nM (active). Also, the Potency in [8] was 418 nM (active); in [18], 105 nM (active); in test [9] it was 296 nM (active); in test [19], 235 nM (active); in test [10], 264 nM (active); in test [20], 132 nM (active). Also, the Potency in test [11] is 20.9 nM (active).

For `NCCc1c[nH]c2ccc(O)cc12`, in [1], the compound was called inactive. The Potency result in test [2] and in [3] was “inactive” each time.
